Inconclusive results are not listed. Calls of active or inactive are those of the source. Unless noted, calls come from the whole dose curve; as a rule, active = well fitted curve in the direction sought with a large enough effect in the repeat runs; inconclusive = weak or mixed curves; inactive = no such curve, though single readings can be large; an effect the other way counts as inactive or inconclusive.
Legend:
[1] = qHTS assay to identify small molecule HDAC inhibitors - cell viability counter screen (AID 1259365); note: series mostly up to about 92 µM; nearly all actives have a fitted effect of over 50% in size
Summary of the method: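 HCT-116 (wild type), 1,500 cells/well, overnight 37C/5% CO2; compound in DMSO 2hr; CellTiter-Glo 30min RT; luminescence read.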

[2] = qHTS assay to identify small molecule agonists of the sonic hedgehog signaling (Shh) pathway - cell viability counter screen (AID 1259366); note: nearly all actives have a fitted effect of over 50% in size
Summary of the method: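 CellTiter-Fluor fluorescence read-out, 1 hr at 37C, added after 23hr compound exposure. Cells: 3T3 Gli1-Luc, an NIH/3T3 clone with stably integrated Gli1-Luc reporter, plated 4hr before compound.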

[3] = qHTS assay to identify small molecule antagonists of the sonic hedgehog signaling (Shh) pathway - cell viability counter screen (AID 1259367); note: nearly all actives have a fitted effect of over 55% in size
Summary of the method: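 NIH/3T3-derived Gli1-Luc reporter cells, 2,000/well, plated 4 hr before compound addition, then stimulated with conditioned medium for 24 hr at 37C. Viability measured in the same wells by CellTiter-Fluor fluorescence, reagent added at 23 hr for 1 hr.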

[4] = qHTS assay to identify small molecule antagonists of the sonic hedgehog signaling (Shh) pathway (AID 1259369; calls by dose curve; note: nearly all actives have a fitted effect of over 45% in size)
Summary of the method: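 For antagonist detection, the reporter line received test compounds together with conditioned medium, incubated 24hr at 37 C, 5% CO2, then luminescence was recorded following 30min room-temperature luciferase reagent incubation.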

[5] = biological target: Estrogen receptor beta (Homo sapiens) (UniProt Q92731); assay: qHTS assay to identify small molecule agonists of the estrogen receptor beta (ER-beta) signaling pathway (AID 1259377; active = well fitted activation curve with a large enough effect in the signal ratio in the repeat runs, not every such curve was filed as active; the % refers to the signal ratio)
Summary of the method: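 Beta-lactamase reporter readout: fluorescence of LiveBLAzer B/G FRET substrate after 2 h at room temperature, following 16 h compound treatment of ER-beta-UAS-bla HEK293T cells at 37C in 2% charcoal-stripped FBS medium.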

[6] = biological target: Estrogen receptor beta (Homo sapiens) (UniProt Q92731); assay: qHTS assay to identify small molecule antagonists of the estrogen receptor beta (ER-beta) signaling pathway (AID 1259378; active = well fitted inhibition curve with a large enough effect in the signal ratio in the repeat runs, not every such curve was filed as active; the % refers to the signal ratio)
Summary of the method: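 ER-beta-UAS-bla HEK293T cells in 2% charcoal-stripped FBS medium treated with compound plus 1nM final 17-beta-estradiol for 16 hr at 37C. Beta-lactamase reporter read by FRET substrate fluorescence after 2 hours at room temperature.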

[7] = qHTS assay to identify small molecule agonists of the androgen receptor (AR) signaling pathway in the presence of an antagonist - cell viability counter screen (AID 1259379);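 note: MDA-kb2 human breast cancer cells carrying an MMTV luciferase reporter; series mostly up to about 92 µM; nearly all actives have a fitted effect of over 25% in size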
Summary of the method: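 Seed MDA-kb2 at 3,000 cells/well; incubate 5 hr, 37C, 0% CO2. Add nilutamide to 3.0uM final, then pin compounds at 15 concentrations. Incubate 16 hr. Add CellTiter-Fluor at 15 hr, read fluorescence after 1 hr.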

[8] = qHTS assay to identify small molecule agonists of the estrogen receptor beta (ER-beta) signaling pathway - cell viability counter screen (AID 1259380); note: nearly all actives have a fitted effect of over 30% in size
Summary of the method: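 CellTiter-Glo read, 30 min RT, same wells as bla assay; cells ER-beta-UAS-bla HEK293T; 16 hr compound, 37C; medium 2% charcoal-stripped FBS.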

[9] = biological target: Androgen receptor (Homo sapiens) (UniProt P10275); assay: qHTS assay to identify small molecule agonists of the androgen receptor (AR) signaling pathway in the presence of an antagonist (AID 1259381; calls by dose curve; note: nearly all actives have a fitted effect of over 15% in size)
Summary of the method: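 Test compounds at 15 concentrations were incubated for 16hr with MDA-kb2 reporter cells in presence of 3.0uM nilutamide (final). Signal: ONE-Glo luciferase luminescence.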

[10] = qHTS assay to identify small molecule agonists of the sonic hedgehog signaling (Shh) pathway (AID 1259368; calls by dose curve;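 note: NIH/3T3-derived 3T3Gli1-Luc cells carrying a stable Gli1-driven firefly luciferase reporter; series mostly up to about 92 µM; nearly all actives have a fitted effect of over 15% in size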)
Summary of the method: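 A Gli1 transcriptional response element controlled firefly luciferase in 3T3Gli1-Luc cells. Compounds and a positive control were added 4 hr after plating, and cells were incubated a further 24 hr at 37 C before luminescence detection.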

Measured: Potency

Chain of Androgen receptor (Homo sapiens) (P10275 whole entry, looked up): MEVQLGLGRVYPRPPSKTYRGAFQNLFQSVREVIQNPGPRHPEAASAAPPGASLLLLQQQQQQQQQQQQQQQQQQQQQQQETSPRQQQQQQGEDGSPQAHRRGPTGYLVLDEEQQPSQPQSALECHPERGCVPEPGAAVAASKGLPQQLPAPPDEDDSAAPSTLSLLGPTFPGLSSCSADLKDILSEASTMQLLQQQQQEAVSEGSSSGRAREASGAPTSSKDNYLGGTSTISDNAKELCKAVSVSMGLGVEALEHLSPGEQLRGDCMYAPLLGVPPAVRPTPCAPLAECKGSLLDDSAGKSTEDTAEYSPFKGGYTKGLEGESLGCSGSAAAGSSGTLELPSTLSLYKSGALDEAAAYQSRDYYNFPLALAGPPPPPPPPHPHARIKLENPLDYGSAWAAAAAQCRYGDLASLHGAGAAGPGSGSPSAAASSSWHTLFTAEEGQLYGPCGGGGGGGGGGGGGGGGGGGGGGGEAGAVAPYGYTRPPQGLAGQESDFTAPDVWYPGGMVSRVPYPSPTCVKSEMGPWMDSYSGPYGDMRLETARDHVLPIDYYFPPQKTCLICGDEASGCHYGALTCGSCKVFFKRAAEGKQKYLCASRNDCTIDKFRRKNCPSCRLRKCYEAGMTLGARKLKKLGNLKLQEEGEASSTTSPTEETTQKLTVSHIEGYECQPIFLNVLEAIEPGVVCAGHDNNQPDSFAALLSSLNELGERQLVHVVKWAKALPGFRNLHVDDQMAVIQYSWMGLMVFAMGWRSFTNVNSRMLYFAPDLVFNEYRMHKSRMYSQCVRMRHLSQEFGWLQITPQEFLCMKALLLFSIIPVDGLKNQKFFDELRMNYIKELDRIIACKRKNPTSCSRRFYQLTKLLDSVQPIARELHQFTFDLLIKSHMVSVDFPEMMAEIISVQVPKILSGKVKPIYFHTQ
Chain of Estrogen receptor beta (Homo sapiens) (Q92731 whole entry, looked up): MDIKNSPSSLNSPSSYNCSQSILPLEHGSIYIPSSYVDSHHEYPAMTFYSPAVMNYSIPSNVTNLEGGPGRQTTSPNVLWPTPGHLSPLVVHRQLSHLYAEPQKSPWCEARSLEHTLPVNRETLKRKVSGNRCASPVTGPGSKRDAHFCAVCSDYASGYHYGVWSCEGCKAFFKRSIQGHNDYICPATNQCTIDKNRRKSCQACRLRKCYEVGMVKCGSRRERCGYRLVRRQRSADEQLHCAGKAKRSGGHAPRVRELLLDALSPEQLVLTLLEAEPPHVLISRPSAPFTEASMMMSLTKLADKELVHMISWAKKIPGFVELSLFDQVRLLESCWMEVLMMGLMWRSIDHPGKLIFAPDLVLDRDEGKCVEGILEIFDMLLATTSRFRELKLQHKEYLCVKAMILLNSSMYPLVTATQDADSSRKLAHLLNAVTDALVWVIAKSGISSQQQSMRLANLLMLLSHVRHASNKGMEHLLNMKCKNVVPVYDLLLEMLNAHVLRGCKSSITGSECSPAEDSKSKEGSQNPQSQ

C/C(=N\O)c1ccc(OCC(=O)N2CCCCC2)cc1
inactive: [1] | [2] | [3] | [4] | [5] | [6] | [7] | [8] | [9]

Nc1nc(Cl)cc(Cl)n1
inactive: [1] | [2] | [3] | [10] | [5] | [6] | [7] | [8]

N[C@H]1C(O)O[C@H](CO)[C@@H](O)[C@@H]1O (stereo partly drawn)
inactive: [1] | [2] | [10] | [4] | [5] | [6] | [7] | [8] | [9]

O=C(O)CCCCCCCCCC(=O)O
inactive: [1] | [10] | [5] | [6] | [7] | [8] | [9]

CCOC(=O)COc1ccc2c(C)c(CCN(CC)CC)c(=O)oc2c1Cl
inactive: [1] | [3] | [10] | [4] | [7] | [8]

O=C(O)COc1ccc2ccccc2c1
inactive: [1] | [10] | [4] | [5] | [6] | [7] | [8]

CSC(=O)c1cccc2nnsc12
inactive: [1] | [3] | [10] | [4] | [7] | [8] | [9]

Cc1nc2ccc(Cl)cc2[nH]1
inactive: [1] | [3] | [10] | [5] | [6] | [7] | [8]

O=S(=O)(O)c1ccc(Cl)cc1
inactive: [1] | [3] | [10] | [4] | [5] | [6] | [7] | [8]

From PubChem BioAssay (Tox21)
